# About 79,000 compounds went through this panel and 15% of them were active in at least one assay; those are over-represented in the sample as a whole. A number with no mark means an inactive call. The source made the active and inactive calls. Cut-off read from the data, not from the text of the source: active = growth inhibition above about 70%; inactive = the rest.
# Key:
# [1] = NCI Yeast Anticancer Drug Screen. Data for the rad52 strain (AID 147);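 note: 0% = growth of vehicle-treated control cultures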; conditions: S. cerevisiae rad52 mutant growth inhibition, stronger effect = higher value
# Method in brief: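 Inhibition of yeast growth, referenced to vehicle controls, was the measured output for a strain with defective DNA damage repair.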
# [2] = NCI Yeast Anticancer Drug Screen. Data for the wt1 strain (AID 149);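 note: 0% = growth of vehicle-treated wt1 cultures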; conditions: S. cerevisiae wt1 strain (SPY 50644) growth inhibition, stronger effect = higher value
# Method in brief: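 Yeast wt1 strain exposed to compounds; growth inhibition measured relative to vehicle-treated controls.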
# [3] = NCI Yeast Anticancer Drug Screen. Data for the rad50EPP+ strain (AID 151);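 note: 0% = growth of vehicle-treated control cultures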; conditions: S. cerevisiae rad50 mutant strain, stronger effect = higher value
# Method in brief: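 Genetically defined yeast (rad50EPP+, DNA damage repair alteration) is grown with compound, and inhibition of growth is expressed relative to vehicle-treated controls.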
# [4] = NCI Yeast Anticancer Drug Screen. Data for the rad50 strain (AID 155);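 note: 0% = growth of vehicle-only cultures of the same strain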; conditions: S. cerevisiae rad50 strain growth inhibition, stronger effect = higher value
# Method in brief: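 Yeast carrying a defined DNA repair defect were exposed to test compounds, and growth was compared with vehicle-treated controls to give percent inhibition.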
# [5] = NCI Yeast Anticancer Drug Screen. Data for the mec2-1 strain (AID 157); conditions: S. cerevisiae mec2-1 strain, stronger effect = higher value
# Method in brief: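 Each compound was tested on mec2-1 yeast, a strain altered in DNA damage repair or cell cycle control. Growth inhibition is reported relative to vehicle.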
# [6] = NCI Yeast Anticancer Drug Screen. Data for the rad14 strain (AID 159);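 note: 0% = growth of vehicle-treated control cultures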; conditions: S. cerevisiae rad14 strain growth inhibition, stronger effect = higher value
# Method in brief: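 Yeast cells carrying a defined DNA-repair defect were exposed to compounds, and growth inhibition was calculated relative to vehicle-treated control cultures.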
# [7] = NCI Yeast Anticancer Drug Screen. Data for the sgs1 mgt1 strain (AID 161);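 note: 0% = growth of cultures given vehicle only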; conditions: S. cerevisiae sgs1 mgt1 strain, stronger effect = higher value
# Method in brief: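 Read-out: growth inhibition vs vehicle controls. Cells: mutant yeast strain deficient in DNA damage repair.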
# [8] = NCI Yeast Anticancer Drug Screen. Data for the CLN2oe strain (AID 163);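 note: 0% = growth of vehicle-only control cultures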; conditions: S. cerevisiae CLN2oe strain, stronger effect = higher value
# Method in brief: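 First, the altered yeast strain was treated with each compound; second, its growth was measured; finally, inhibition was derived by comparison with vehicle controls.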
# [9] = NCI Yeast Anticancer Drug Screen. Data for the cln2 rad14 strain (AID 165);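 note: 0% = growth equal to vehicle treated cultures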; conditions: S. cerevisiae cln2 rad14 strain, stronger effect = higher value
# Method in brief: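 Test compounds were added to cln2 rad14 yeast cultures; inhibition of growth was then determined by comparison with vehicle treatment.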
# [10] = NCI Yeast Anticancer Drug Screen. Data for the bub3 strain (AID 167); conditions: S. cerevisiae bub3 mutant strain, stronger effect = higher value
# Method in brief: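 Compounds were applied to a genetically altered yeast strain carrying a cell-cycle control defect. Growth inhibition was scored against vehicle-treated controls.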
# [11] = NCI Yeast Anticancer Drug Screen. Data for the wt2 strain (AID 169);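 note: 0% = growth of vehicle-treated yeast cultures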; conditions: S. cerevisiae wt2 strain growth inhibition, stronger effect = higher value
# Method in brief: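 The panel's yeast strains carry defined changes in DNA repair or cell cycle genes. Each strain is grown with compound, and growth loss is scored relative to vehicle.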
# [12] = NCI Yeast Anticancer Drug Screen. Data for the mlh1 strain (AID 171);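 note: 0% = growth of vehicle-treated control cultures of the same strain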; conditions: S. cerevisiae mlh1 strain growth inhibition, stronger effect = higher value
# Method in brief: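 Inhibition values reflect reduced yeast growth in the presence of compound, referenced to vehicle controls, using a strain chosen for its alteration in DNA repair or cell cycle control.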
# [13] = NCI Yeast Anticancer Drug Screen. Data for the sgs1 strain (AID 173);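 note: 0% = growth of vehicle-only control cultures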; conditions: S. cerevisiae sgs1 mutant, stronger effect = higher value
# Method in brief: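 Vehicle-treated cultures served as reference for growth inhibition of a yeast strain altered in DNA damage repair or cell cycle control after compound exposure.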
# [14] = NCI Yeast Anticancer Drug Screen. Data for the mlh1 rad18 strain (AID 175); conditions: S. cerevisiae mlh1 rad18 strain growth inhibition, stronger effect = higher value
# Method in brief: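 Inhibition values reflect reduced growth of mutant yeast versus vehicle-treated controls following compound exposure; the mutations affect DNA damage repair.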
# [15] = NCI Yeast Anticancer Drug Screen. Data for the rad18 strain (AID 177); conditions: S. cerevisiae rad18 mutant growth inhibition, stronger effect = higher value
# Method in brief: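 Steps: expose repair-mutant yeast to compound; measure growth; express as inhibition relative to vehicle control.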
# [16] = at 5.0 µM (retest, dose inferred, filed as 0.5)
# [17] = at 50.0 µM (retest, dose inferred, filed as 5.0)
structure (smiles),measurement,setting,value
O=Cc1coc2ccccc2c1=O,growth inhibition,[1]; at 1.2 µM,-9%
same,growth inhibition,[1]; at 3.7 µM,3%
same,growth inhibition,[1]; at 11.0 µM,11%
same,growth inhibition,[1]; at 33.0 µM,22%
same,growth inhibition,[1]; at 100.0 µM,48%
same,growth inhibition,[2]; at 1.2 µM,10%
same,growth inhibition,[2]; at 3.7 µM,19%
same,growth inhibition,[2]; at 11.0 µM,18%
same,growth inhibition,[2]; at 33.0 µM,22%
same,growth inhibition,[2]; at 100.0 µM,42%
same,growth inhibition,[3]; at 1.2 µM,2%
same,growth inhibition,[3]; at 3.7 µM,11%
same,growth inhibition,[3]; at 11.0 µM,28%
same,growth inhibition,[3]; at 33.0 µM,66%
same,growth inhibition,[3]; at 100.0 µM,91% (active)
same,growth inhibition,[4]; at 1.2 µM,-23%
same,growth inhibition,[4]; at 3.7 µM,10%
same,growth inhibition,[4]; [16],12%
same,growth inhibition,[4]; at 11.0 µM,17%
same,growth inhibition,[4]; at 33.0 µM,24%
same,growth inhibition,[4]; [17],26%
same,growth inhibition,[4]; at 50.0 µM,20.4%
same,growth inhibition,[4]; at 100.0 µM,57%
same,growth inhibition,[5]; at 1.2 µM,-7%
same,growth inhibition,[5]; at 3.7 µM,12%
same,growth inhibition,[5]; [16],-15%
same,growth inhibition,[5]; at 11.0 µM,18%
same,growth inhibition,[5]; at 33.0 µM,18%
same,growth inhibition,[5]; [17],70% (active)
same,growth inhibition,[5]; at 50.0 µM,35.2%
same,growth inhibition,[5]; at 100.0 µM,65%
same,growth inhibition,[6]; at 1.2 µM,-16%
same,growth inhibition,[6]; at 3.7 µM,-7%
same,growth inhibition,[6]; at 11.0 µM,8%
same,growth inhibition,[6]; at 33.0 µM,16%
same,growth inhibition,[6]; at 100.0 µM,95% (active)
same,growth inhibition,[7]; [16],9%
same,growth inhibition,[7]; [17],98% (active)
same,growth inhibition,[7]; at 50.0 µM,89.7% (active)
same,growth inhibition,[8]; at 1.2 µM,-1%
same,growth inhibition,[8]; at 3.7 µM,25%
same,growth inhibition,[8]; at 11.0 µM,27%
same,growth inhibition,[8]; at 33.0 µM,2%
same,growth inhibition,[8]; at 100.0 µM,40%
same,growth inhibition,[9]; [16],6%
same,growth inhibition,[9]; [17],19%
same,growth inhibition,[9]; at 50.0 µM,75.2% (active)
same,growth inhibition,[10]; at 1.2 µM,5%
same,growth inhibition,[10]; at 3.7 µM,13%
same,growth inhibition,[10]; [16],2%
same,growth inhibition,[10]; at 11.0 µM,8%
same,growth inhibition,[10]; at 33.0 µM,15%
same,growth inhibition,[10]; [17],87% (active)
same,growth inhibition,[10]; at 50.0 µM,88.8% (active)
same,growth inhibition,[10]; at 100.0 µM,51%
same,growth inhibition,[11]; at 1.2 µM,-17%
same,growth inhibition,[11]; at 3.7 µM,-11%
same,growth inhibition,[11]; at 11.0 µM,3%
same,growth inhibition,[11]; at 33.0 µM,12%
same,growth inhibition,[11]; at 100.0 µM,99% (active)
same,growth inhibition,[12]; at 1.2 µM,1%
same,growth inhibition,[12]; at 3.7 µM,5%
same,growth inhibition,[12]; at 11.0 µM,24%
same,growth inhibition,[12]; at 33.0 µM,30%
same,growth inhibition,[12]; at 100.0 µM,61%
same,growth inhibition,[13]; at 1.2 µM,0%
same,growth inhibition,[13]; at 3.7 µM,14%
same,growth inhibition,[13]; at 11.0 µM,23%
same,growth inhibition,[13]; at 33.0 µM,32%
same,growth inhibition,[13]; at 100.0 µM,60%
same,growth inhibition,[14]; [16],-1%
same,growth inhibition,[14]; [17],16%
same,growth inhibition,[14]; at 50.0 µM,62.4%
same,growth inhibition,[15]; at 1.2 µM,5%
same,growth inhibition,[15]; at 3.7 µM,19%
same,growth inhibition,[15]; at 11.0 µM,18%
same,growth inhibition,[15]; at 33.0 µM,20%
same,growth inhibition,[15]; at 100.0 µM,67%
Cc1ccc(S(=O)(=O)N/N=C/C2(c3ccccc3)c3ccccc3-c3ccccc32)cc1,growth inhibition,[1]; at 1.2 µM,41%
same,growth inhibition,[1]; at 3.7 µM,45%
same,growth inhibition,[1]; at 11.0 µM,79% (active)
same,growth inhibition,[1]; at 33.0 µM,93% (active)
same,growth inhibition,[1]; at 100.0 µM,86% (active)
same,growth inhibition,[2]; at 1.2 µM,25%
same,growth inhibition,[2]; at 3.7 µM,13%
same,growth inhibition,[2]; at 11.0 µM,34%
same,growth inhibition,[2]; at 33.0 µM,87% (active)
same,growth inhibition,[2]; at 100.0 µM,83% (active)
same,growth inhibition,[3]; at 1.2 µM,11%
same,growth inhibition,[3]; at 3.7 µM,2%
same,growth inhibition,[3]; at 11.0 µM,17%
same,growth inhibition,[3]; at 33.0 µM,-8%
same,growth inhibition,[3]; at 100.0 µM,-37%
same,growth inhibition,[4]; at 1.2 µM,4%
same,growth inhibition,[4]; at 3.7 µM,36%
same,growth inhibition,[4]; [16],38%
same,growth inhibition,[4]; at 11.0 µM,82% (active)
same,growth inhibition,[4]; at 33.0 µM,90% (active)
same,growth inhibition,[4]; [17],92% (active)
same,growth inhibition,[4]; at 50.0 µM,29.5%
same,growth inhibition,[4]; at 100.0 µM,77% (active)
same,growth inhibition,[5]; at 1.2 µM,25%
same,growth inhibition,[5]; at 3.7 µM,15%
same,growth inhibition,[5]; [16],22%
same,growth inhibition,[5]; at 11.0 µM,27%
same,growth inhibition,[5]; at 33.0 µM,78% (active)
same,growth inhibition,[5]; [17],93% (active)
same,growth inhibition,[5]; at 50.0 µM,7.7%
same,growth inhibition,[5]; at 100.0 µM,84% (active)
same,growth inhibition,[6]; at 1.2 µM,9%
same,growth inhibition,[6]; at 3.7 µM,9%
same,growth inhibition,[6]; at 11.0 µM,45%
same,growth inhibition,[6]; at 33.0 µM,86% (active)
same,growth inhibition,[6]; at 100.0 µM,86% (active)
same,growth inhibition,[7]; [16],31%
same,growth inhibition,[7]; [17],93% (active)
same,growth inhibition,[7]; at 50.0 µM,33.8%
same,growth inhibition,[8]; at 1.2 µM,37%
same,growth inhibition,[8]; at 3.7 µM,38%
same,growth inhibition,[8]; at 11.0 µM,80% (active)
same,growth inhibition,[8]; at 33.0 µM,91% (active)
same,growth inhibition,[8]; at 100.0 µM,76% (active)
same,growth inhibition,[9]; [16],45%
same,growth inhibition,[9]; [17],90% (active)
same,growth inhibition,[9]; at 50.0 µM,16.1%
same,growth inhibition,[10]; at 1.2 µM,19%
same,growth inhibition,[10]; at 3.7 µM,9%
same,growth inhibition,[10]; [16],20%
same,growth inhibition,[10]; at 11.0 µM,54%
same,growth inhibition,[10]; at 33.0 µM,88% (active)
same,growth inhibition,[10]; [17],90% (active)
same,growth inhibition,[10]; at 50.0 µM,29.1%
same,growth inhibition,[10]; at 100.0 µM,62%
same,growth inhibition,[12]; at 1.2 µM,21%
same,growth inhibition,[12]; at 3.7 µM,7%
same,growth inhibition,[12]; at 11.0 µM,30%
same,growth inhibition,[12]; at 33.0 µM,61%
same,growth inhibition,[12]; at 100.0 µM,71% (active)
same,growth inhibition,[13]; at 1.2 µM,16%
same,growth inhibition,[13]; at 3.7 µM,15%
same,growth inhibition,[13]; at 11.0 µM,45%
same,growth inhibition,[13]; at 33.0 µM,82% (active)
same,growth inhibition,[13]; at 100.0 µM,80% (active)
same,growth inhibition,[14]; [16],79% (active)
same,growth inhibition,[14]; [17],91% (active)
same,growth inhibition,[14]; at 50.0 µM,70.5% (active)
same,growth inhibition,[15]; at 1.2 µM,50%
same,growth inhibition,[15]; at 3.7 µM,52%
same,growth inhibition,[15]; at 11.0 µM,80% (active)
same,growth inhibition,[15]; at 33.0 µM,91% (active)
same,growth inhibition,[15]; at 100.0 µM,89% (active)

# Reference: PubChem BioAssay (NCI)
